Consider 40 compounds from PubChem BioAssay (NCI).

The panel holds about 83,000 compounds, 20% with a hit somewhere; the sample as a whole holds those more often.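 Percent growth is the endpoint: 0 to 100 indicates growth inhibition (40 means 60% inhibition), 0 means no net growth, and negative values indicate cell death.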 A number with no mark means an inactive call. Calls of active or inactive are those of the source.

This assay relates to SN12C renal. In words: NCI-60 one-dose screen, 48 h (100 = growth as untreated, 0 = no growth, -100 = all killed). Conditions: 10 µM. Here is the method:
Growth inhibition of the SN12C human tumor cell line is measured as a screen for anti-cancer activity. Cells are grown in 96 well plates and exposed to the test compound for 48 hours. Compounds are tested at a single concentration, which is 10^-5 M for most compounds. The reported endpoint is percent growth (GI% or GIPRCNT), where numbers from 0 - 100% represent growth inhibition, and numbers from -100% - 0 represent cell death. For example, a value of 40 represents 60% growth inhibition. A value of 0 means no net growth occurred over the course of the experiment. A value of -40 indicates 40% of cells at the beginning of the experiment died by the end of the experiment. A value of -100 means all cells are dead at the end of the experiment.
NCI-60 Human Tumor Cell Lines Screen was performed using the standard one-dose NCI protocol, which is described in more detail at https://dtp.cancer.gov/discovery_development/nci-60/default.htm.
Compounds with GIPRCNT values below 10 were considered active. Activity score was based on GIPRCNT using the following formula: […]
Score is 0 for GIPRCNT values of 100 or above, 50 for GIPRCNT values of 0, and 100 for GIPRCNT values of -100.
Turning to `COc1ccc(-c2nc3sc(-c4ccc(OC)cc4)c(-c4ccc(OC)cc4)n3c2/C=C/c2ccc(C(C)C)cc2)cc1`, the growth is 99.2%.
On to `CC(=O)N1C/C(=C/c2ccc(Cl)cc2)C(=O)/C(=C/c2ccc(Cl)cc2)C1`, for which the growth was -42.4% (active).
Take `CCN(CCCCCCCCCCN1CC(=O)N(CCCCCCCCCCN(CC)Cc2ccccc2OC)CC1=O)Cc1ccccc1OC`: the growth was 9.4% (active).
`Cc1cc(Cc2cc(C)c(O)c(C)c2)cc(C)c1O`: the growth is 65.3%.
With `c1ccc2c(c1)oc1c3cccnc3ccc21`, the growth is 93.2%.
Consider `COc1cc2nc(Nc3cccc(NC(C)=O)c3)nc(N)c2cc1OC`, for which the growth is 95.5%.
The same measure for `CC12O[C@H](C[C@@H](O)[C@H]1O)n1c3ccccc3c3c4c(c5c6ccccc6n2c5c31)C(=O)N(CCCN)C4=O`: 36.2%; for `FC(F)(F)c1ccc(-c2cnc(Cl)nc2N2CCC3(CC2)OCCO3)cc1`: 103%.
Turning to `Cc1c(Cl)cccc1NC(=O)c1sc2nc3c(cc2c1N)C(=O)CCC3`, the growth is 30.8%.
Turning to `CCCCC/C=C/C(=O)CCc1ccc(O)c(OC)c1`, the growth was 81.3%.
Take `COc1cc2c(cc1OCCCN1CCN(c3ncnc4ccccc34)CC1)N=CC1CCCN1C2=O` (stereo not given): the growth was 3.4% (active).
The same measure for `COc1ccc(-c2cc(/C=C3\C(=O)Nc4ccc(Cl)cc43)[nH]n2)cc1OC`: 87.1%.
The same measure for `CCOC(=O)CCC(NC(=O)c1ccc(N)cc1)C(=O)OCC` (stereo not given): 103%.
Turning to `CC1CN(Cc2ccccc2)C(=O)NC1=O` (stereo not given), the growth was 91.1%.
As for `Nc1ccc2c(c1)C1(CCC2)NC(=O)NC1=O` (stereo not given), the growth was 97.3%.
In the case of `O=C1OCC2=C1C(c1ccc(Cl)c(Cl)c1)c1cc3c(cc1N2CCO)OCCO3` (stereo not given) it was 41.7%.
Turning to `COc1cc(-c2cc(C(=O)N3CCN(C(=O)c4ccccc4NCc4ccco4)CC3)nc3cc(-c4ccccc4)nn23)cc(OC)c1OC`, the growth is 44.4%.
With `COc1cc(C2CC(c3ccc(Nc4ccnc5cc(Cl)ccc45)cc3)=NN2c2ccc(Cl)cc2)cc(OC)c1OC` (stereo not given), the growth was 59.5%.
In the case of `NC(=O)CC1(c2ccccc2)CCCCC1` it was 101%; in that of `CCCCCC(=O)c1ccc(OCCCN2CCN(C(=O)OCC)CC2)cc1`, 94.8%; in that of `CC(=O)n1c(-c2ccc(Cl)c(Cl)c2)cn(-c2ccc(Cl)cc2)c1=O`, 46.9%.
Consider `COc1cc(-c2nn3c(/C=C4/C(=O)Nc5ccccc54)c(-c4ccc(C)cc4)nc3s2)cc(OC)c1OC`, for which the growth was 73.2%.
Turning to `N=C(N)c1ccc(-c2ccc(-c3ccco3)o2)cc1`, the growth was 69.3%.
In the case of `Cc1ccc2oc3nc(C)c(C(=O)NCc4ccccc4)cc3c(=O)c2c1`, the growth is 96.5%.
The same measure for `C/C(N)=C(\C#N)C(=O)c1ccccc1`: 106%.
Consider `Nc1nc(Nc2ccccc2)n[nH]1`, for which the growth was 101%.
`CCN(CC)CCNc1ccc(CO)c2oc3cc(Cl)ccc3c(=O)c12`: the growth is 76.3%.
On to `O=C(Nc1cccc(-n2cc(-c3ccncc3)c(-c3cc(O)cc(Cl)c3)n2)c1)c1ccc(N2CCOCC2)c(C(F)(F)F)c1`, for which the growth was 46.4%.
Regarding `COc1ccc(OC)c(NC(=O)c2sc3nc4c(cc3c2N)C(=O)CCC4)c1`, the growth is 95.5%.
In the case of `COc1ccc(Cn2c(C(N)=O)cc3c2-c2nc(N)ncc2CCC3)cc1`, the growth was 106%.
Turning to `CC1(C)Cc2c(sc3ncn4nc(-c5ccc(O)cc5)nc4c23)CO1`, the growth was 63.5%.
With `COc1ccc(N=C2C(=Nc3ccc(OC)cc3)N(c3ccc(N(C)C)cc3)C(=S)N2c2ccc(OC)cc2)cc1`, the growth was 106%.
Regarding `COc1ccc2nc3ccccc3c(NCCNCC(C)O)c2c1` (stereo not given), the growth is -4.73% (active).
As for `CN(C)N=Nc1nn(C(=O)Nc2ccc(Cc3ccccc3)cc2)c2ccccc12`, the growth was 58.9%.
`O=S(=O)(Nc1ccccn1)c1ccc(N=Nc2ccc(O)c3ncccc23)cc1`: the growth was 5.49% (active).
Regarding `CCOC(=O)C(NC(=O)C(Cl)Cl)C(O)c1ccccc1` (stereo not given), the growth is 98.8%.
In the case of `c1ccc(CP(Cc2ccccc2)c2ccccc2)cc1`, the growth was 100%.
Take `N=c1nc(N)ncn1-c1ccccc1`: the growth is 87.3%.
Take `CCN(CC)CCCOCCCNc1cc(OC)cc2cccnc12`: the growth is 87.7%.
Take `COc1cc2cc3c(nc2cc1OC)CCN3Cc1ccc(NC(=O)Nc2cc(C(F)(F)F)cc(C(F)(F)F)c2)cc1`: the growth was 74.3%.
